An excerpt weighted towards active compounds, which were near 4% of everything screened.
Autofluor counter: compound fluorescence in toxin protease inhibitor counterscreen. fluorescence intensity (concentration not given with the values). compound autofluorescence counterscreen, microsphere flow cytometry; stronger effect = higher value. 360,000 tested, 3.1% active; in the data active = fluorescence intensity above about 16000; inconclusive = no clear call, values can overlap the other calls
MazEF act: increases E. coli MazEF RNase cleavage of RNA; P0AE70; FAM/BHQ RNA-DNA oligo cleavage fluorescence, 5 h; activation, % at 20 µM; 350,000 tested, 0.32% active; in the data active = activation above about 50%
BoNT-F LC inh: blocks Botulinum neurotoxin F light chain protease. Multiplex microsphere protease cleavage assay, flow cytometry. inhibition, % at 10 µM. 360,000 tested, 0.22% active. AID 588497; in the data active = inhibition above about 35%, passing the limit was not always enough; inconclusive = no clear call, values can overlap the other calls; also: plate controls were buffer without enzyme for full effect and enzyme alone for no effect
DUSP3 inh: blocks human VHR1 dual specificity phosphatase. P51452. recombinant VHR phosphatase, pNPP absorbance. inhibition, % at 13.3 µM. 290,000 tested, 0.52% active; in the data active = inhibition above about 50%
BoNT A protease: blocks Botulinum neurotoxin A light chain protease; 360,000 tested, 0.17% active; AID 588499; inhibition, % at 10 µM; multiplex microsphere protease substrate cleavage, flow cytometry; also: plate controls were buffer without enzyme for full effect and enzyme alone for no effect
Anthrax LF inh2: blocks Bacillus anthracis lethal factor protease. P15917. multiplex microsphere protease cleavage assay, LF. inhibition, % at 10 µM. 360,000 tested, 0.12% active. AID 588501; also: plate controls were buffer without enzyme for full effect and enzyme alone for no effect
Target sequence (P15917 whole entry, looked up): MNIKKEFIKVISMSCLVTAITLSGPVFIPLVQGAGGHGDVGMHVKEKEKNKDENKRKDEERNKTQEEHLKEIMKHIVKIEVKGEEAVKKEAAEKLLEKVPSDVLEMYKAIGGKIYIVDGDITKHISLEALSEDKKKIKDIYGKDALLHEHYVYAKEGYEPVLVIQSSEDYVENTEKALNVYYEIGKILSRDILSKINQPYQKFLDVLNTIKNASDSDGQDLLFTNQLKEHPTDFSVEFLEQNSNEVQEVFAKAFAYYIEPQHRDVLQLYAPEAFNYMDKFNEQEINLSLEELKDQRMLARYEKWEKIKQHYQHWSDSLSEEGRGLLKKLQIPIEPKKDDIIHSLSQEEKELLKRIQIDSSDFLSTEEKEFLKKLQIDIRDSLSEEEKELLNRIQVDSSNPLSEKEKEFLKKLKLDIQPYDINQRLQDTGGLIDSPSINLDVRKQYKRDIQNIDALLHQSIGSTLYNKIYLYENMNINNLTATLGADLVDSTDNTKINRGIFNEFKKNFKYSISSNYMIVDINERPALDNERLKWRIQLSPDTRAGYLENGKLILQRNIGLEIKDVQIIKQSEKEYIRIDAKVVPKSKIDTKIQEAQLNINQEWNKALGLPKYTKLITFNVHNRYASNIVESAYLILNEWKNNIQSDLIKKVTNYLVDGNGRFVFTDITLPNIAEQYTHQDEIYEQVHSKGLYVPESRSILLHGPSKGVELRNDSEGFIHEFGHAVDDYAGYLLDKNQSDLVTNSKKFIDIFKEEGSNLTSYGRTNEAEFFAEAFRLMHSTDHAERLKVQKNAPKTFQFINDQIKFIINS
* marks the source's active call; other numbers are inactive results; u = inconclusive; x = not tested or not shown. Rule as the data show it, unless noted: active = inhibition above about 30%; inconclusive = no clear call, values can overlap the other calls; inactive = below that.

SMILES	Autofluor counter	MazEF act	BoNT-F LC inh	DUSP3 inh	BoNT A protease	Anthrax LF inh2
COCCn1c(SCC(=O)Nc2ccc(Cl)cn2)nnc1-c1ccncc1	4302	1	-3	13	0	1
COc1ccc(NC(=O)c2cc(-c3ccccc3OC)on2)cc1	11172	5	-4	19	0	-2
O=C(CSc1nc2ccccc2c(=O)n1CCCC(=O)N1CCCC1)NCc1ccco1	23337*	0	-1	23	0	-2
COC(=O)c1cc(OC)c(OC)cc1NC(=S)N1CCCC(CO)C1 (stereo not given)	22143*	-11	1	-25	1	4
Cc1nn(-c2cc(N3CCCCC3)ccc2N)c(=O)c2ccccc12	20582*	3	0	22	u	0
CCn1cc([N+](=O)[O-])c(C(=O)Nc2nc(-c3ccc(C)cc3)c(C)s2)n1	16716*	0	-6	15	-1	-1
COCCCNC(=O)c1ccc(N2CCOCC2)c(NS(=O)(=O)c2ccc(OC)cc2)c1	6162	3	-2	-6	0	-5
CCOC(=O)Nc1cccc(OCC(=O)Nc2ccccc2OCC)c1	22734*	2	-2	-19	-1	-3
O=C(Nc1ccccc1)C1Cc2ccccc2CN1C(=O)c1ccco1 (stereo not given)	8551	7	3	39	1	14
COC(=O)c1ccccc1S(=O)(=O)N(Cc1ccco1)Cc1cc2cc(OC)ccc2[nH]c1=O	22912*	12	2	10	1	2
CCCOc1cccc(-c2cc(C(=O)N/N=C/c3ccccn3)c3ccccc3n2)c1	6685	-4	-3	-2	-3	4
CCOC(=O)N1CCC(NS(=O)(=O)c2ccc3c(c2)oc(=O)n3C)CC1	16773*	-33	-1	4	2	2
Cc1nc2c(C(=O)NCc3ccccc3)c[nH]n2c(=O)c1Cl	20750*	0	7	1	5	-8
CCn1c(=O)cc(SCC(=O)NCCN2CCN(Cc3ccccc3)CC2)c2ccccc21	22769*	-1	0	11	u	-4
COc1ccc(/C=N/NC(=O)c2ccoc2C)cc1O	2540	2	30	5	3	-1
CN1C(=O)C(C)(C)c2cc(S(=O)(=O)N3CCCC(C(=O)NCc4ccc(F)cc4)C3)ccc21 (stereo not given)	5333	8	0	13	0	-5
COc1cccc2cc(-c3nnc(SCC(=O)NCc4ccccc4)n3C)oc12	22828*	-2	6	4	u	2
Cc1ccc(C(=O)Nc2ccc(S(=O)(=O)N3CCc4ccccc43)cc2)o1	23775*	1	-3	0	u	-7
O=C1CCc2cc(NS(=O)(=O)c3ccc(F)cc3)cc3c2N1CCC3	6021	4	5	x	0	4
CC(C)Cn1c(N)c(C(=O)COC(=O)/C=C/c2cccs2)c(=O)n(C)c1=O	5717	6	3	10	0	-11
CCC(=O)N1CCc2cc(S(=O)(=O)NCCC(=O)N3CC=C(c4ccccc4)CC3)ccc21	22498*	x	-4	7	-2	-1
O=C(NCCc1ccccc1)c1noc2c1CCc1ccccc1-2	17456*	2	20	10	14	0
O=C(CCNc1ccccc1)c1cccc([N+](=O)[O-])c1	20571*	4	4	17	7	-9
O=C(N=C1SC2CS(=O)(=O)CC2N1c1ccc(Cl)cc1)C1CCCO1 (stereo not given)	6154	7	-1	-5	-1	-2
O=C(Nc1ccccc1)c1ccc(N2CCN(c3ccccn3)CC2)c(S(=O)(=O)N2CCOCC2)c1	16676*	-8	-1	16	-1	-2
SMILES	Autofluor counter	MazEF act	BoNT-F LC inh	DUSP3 inh	BoNT A protease	Anthrax LF inh2
Cc1cc(NC(=O)CSc2nc(-c3ccccc3Cl)nc3c2c(=O)n(C)c(=O)n3C)no1	4670	112*	-15	26	-1	-3
COc1ccc(N(C(C)C(=O)N/N=C/c2ccc(OC)c(OC)c2)S(C)(=O)=O)cc1 (stereo not given)	2423	7	-4	-13	0	-2
CCOC(=O)C1=C(C)N(CC(C)C)C(=O)/C1=C\c1cccs1	3756	59*	u	5	-7	-23
CCN(CC(=O)Nc1ccc2c(c1)OCCO2)S(=O)(=O)c1cccs1	x	-2	x	27	x	x
Cc1cc(C)nc(-n2ncc3c2CCCC3=O)n1	2592	5	1	3	0	0
O=C(Oc1ccc(Br)cc1)C1CCN(C2=NS(=O)(=O)c3ccccc32)CC1	u	-2	5	x	0	0
Cc1ccnc(Sc2ccc([N+](=O)[O-])cc2[N+](=O)[O-])n1	21298*	6	0	27	-1	-1
O=C(NCc1ccccc1)C1(c2ccccc2)CCN(S(=O)(=O)c2ccccc2)CC1	16987*	3	-2	21	-1	-2
COc1ccccc1NC(=O)c1ccc(Cl)c(S(=O)(=O)N2CCCCC2)c1	4546	0	-2	20	-2	1
O=C(Cc1cccc([N+](=O)[O-])c1)Nc1ccc(C(=O)N2CCCCC2)cc1	3906	1	4	x	0	1
Cn1c(NCc2cccs2)nc2ccccc21	2923	5	8	0	1	0
CCCCn1c(N)c(-c2nc3ccccc3s2)c2c([N+](=O)[O-])nn(CC)c(=O)c21	11233	0	7	10	0	0
COc1ccc(C(=O)C[N+]2(C)CCOCC2)cc1	3259	-21	46*	17	-5	-52
CCOc1ccc(OCC)c(NC(=O)C2CCCN(c3ncccn3)C2)c1 (stereo not given)	7567	-1	-12	4	0	-6
CCC(C(=O)NC1CCCC1)N(Cc1ccco1)C(=O)Cn1nnc(-c2ccc(C)cc2)n1 (stereo not given)	19503*	-9	-2	13	0	-3
S=C(NCCc1ccccc1)NC1CCCCCC1	3562	1	13	-12	0	-2
O=C(CNC(=O)c1ccc(F)cc1)NCc1ccccn1	3840	-6	8	x	0	-5
COc1ccc(Cc2c(O)nc(SCC(C)C)[nH]c2=O)cc1	4060	0	30	-10	0	4
CCCCC(=O)N=c1sc2cc([N+](=O)[O-])ccc2n1C	4390	9	0	6	0	2
C=CCn1c(SCC)nc2sc3c(c2c1=O)CCc1ccccc1-3	17250*	-2	-5	32	-2	-1
O=C(CCl)Nc1ccc(Oc2cnc3ccccc3n2)cc1	21837*	2	5	25	3	0
COCCNC(=O)CSc1nc2cc(OC)c(OC)cc2c(=O)n1Cc1ccco1	16515*	11	18	10	u	-2
COC(=O)[C@H](Cc1ccccc1)N(C)S(=O)(=O)c1cccc(S(=O)(=O)N(C)[C@@H](Cc2ccccc2)C(=O)OC)c1	2787	2	-2	17	0	-8
CCOCCCNS(=O)(=O)c1ccccc1	20142*	-140	6	22	5	-5
Cc1noc(C)c1S(=O)(=O)N(C)C[C@H]1Oc2ccc(NS(=O)(=O)c3ccc(F)cc3)cc2C(=O)N([C@H](C)CO)C[C@@H]1C	4001	-13	-8	x	0	-1

Screens: PubChem BioAssay, several laboratories
